Assay results reported in the supplement of paper PMC6411743.
± gives the standard deviation of the averaged measurements. Targets with the largest changes are over-represented here; the source holds about 5,400 in all.

Compound: Nc1nc2c(ncn2[C@@H]2O[C@H](COP(=O)(O)OP(=O)(O)OP(=O)(O)O)[C@@H](O)[C@H]2O)c(=O)[nH]1 [guanosine triphosphate]
Assay: NP40-soluble protein abundance relative to vehicle (solubility fold change) (ratio); higher = more soluble protein in presence of GTP
How it was run: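 Eight concentrations, 0.1 to 10 mM, were tested on Jurkat crude lysate for 10 min at room temperature and then 3 min at 37 °C, in three independent experiments. The lysate was solubilised with 0.8% NP40 and benzonase, ultracentrifuged, and the supernatant TMT-labelled for LC-MS/MS. Each value is the fold change against the detergent-processed vehicle in its own replicate, from vsn-normalised intensities.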

UniProt Q16643, sequence (Q16643 whole entry): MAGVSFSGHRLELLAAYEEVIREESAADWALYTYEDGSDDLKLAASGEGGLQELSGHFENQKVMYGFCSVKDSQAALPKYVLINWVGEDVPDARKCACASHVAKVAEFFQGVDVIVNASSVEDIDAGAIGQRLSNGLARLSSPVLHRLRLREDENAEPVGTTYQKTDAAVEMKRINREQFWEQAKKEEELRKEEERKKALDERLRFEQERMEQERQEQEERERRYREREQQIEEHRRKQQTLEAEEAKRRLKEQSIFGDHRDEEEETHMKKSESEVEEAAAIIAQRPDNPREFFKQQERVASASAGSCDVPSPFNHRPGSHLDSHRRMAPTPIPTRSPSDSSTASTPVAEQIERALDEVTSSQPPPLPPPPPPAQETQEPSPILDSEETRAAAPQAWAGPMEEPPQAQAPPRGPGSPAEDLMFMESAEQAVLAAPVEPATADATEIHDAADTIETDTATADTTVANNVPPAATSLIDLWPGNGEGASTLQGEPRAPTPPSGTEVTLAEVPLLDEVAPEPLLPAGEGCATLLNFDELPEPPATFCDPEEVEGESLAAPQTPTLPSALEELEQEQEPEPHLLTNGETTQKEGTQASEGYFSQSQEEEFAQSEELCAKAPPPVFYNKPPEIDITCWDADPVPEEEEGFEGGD
UniProt Q13769, sequence (Q13769 whole entry): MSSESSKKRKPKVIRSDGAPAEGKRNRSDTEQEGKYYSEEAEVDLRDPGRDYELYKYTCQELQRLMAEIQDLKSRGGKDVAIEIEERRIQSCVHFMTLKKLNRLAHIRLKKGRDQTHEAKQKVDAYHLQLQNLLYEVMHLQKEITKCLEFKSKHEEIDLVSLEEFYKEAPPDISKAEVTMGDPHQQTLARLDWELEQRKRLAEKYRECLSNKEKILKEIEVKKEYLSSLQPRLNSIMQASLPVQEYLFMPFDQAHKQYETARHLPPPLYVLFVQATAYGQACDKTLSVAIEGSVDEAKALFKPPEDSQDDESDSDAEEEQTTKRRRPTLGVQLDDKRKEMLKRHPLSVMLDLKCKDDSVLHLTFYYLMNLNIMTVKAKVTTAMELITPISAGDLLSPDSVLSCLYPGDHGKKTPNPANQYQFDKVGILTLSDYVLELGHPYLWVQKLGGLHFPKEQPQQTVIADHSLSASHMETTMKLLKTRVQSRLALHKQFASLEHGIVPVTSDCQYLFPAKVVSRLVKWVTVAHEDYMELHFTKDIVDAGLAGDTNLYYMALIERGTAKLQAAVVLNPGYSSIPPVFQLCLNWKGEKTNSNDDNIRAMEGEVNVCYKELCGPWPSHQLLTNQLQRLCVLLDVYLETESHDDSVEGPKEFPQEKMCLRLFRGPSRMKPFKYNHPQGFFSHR
UniProt P61981, sequence (P61981 whole entry): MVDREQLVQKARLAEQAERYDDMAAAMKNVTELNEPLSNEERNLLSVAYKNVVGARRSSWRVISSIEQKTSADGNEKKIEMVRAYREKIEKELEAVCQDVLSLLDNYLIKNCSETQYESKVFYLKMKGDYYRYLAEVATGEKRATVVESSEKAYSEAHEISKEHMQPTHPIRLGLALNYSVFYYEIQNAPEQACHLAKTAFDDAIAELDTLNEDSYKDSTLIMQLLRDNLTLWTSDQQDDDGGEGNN
UniProt Q86V48, sequence (Q86V48 whole entry): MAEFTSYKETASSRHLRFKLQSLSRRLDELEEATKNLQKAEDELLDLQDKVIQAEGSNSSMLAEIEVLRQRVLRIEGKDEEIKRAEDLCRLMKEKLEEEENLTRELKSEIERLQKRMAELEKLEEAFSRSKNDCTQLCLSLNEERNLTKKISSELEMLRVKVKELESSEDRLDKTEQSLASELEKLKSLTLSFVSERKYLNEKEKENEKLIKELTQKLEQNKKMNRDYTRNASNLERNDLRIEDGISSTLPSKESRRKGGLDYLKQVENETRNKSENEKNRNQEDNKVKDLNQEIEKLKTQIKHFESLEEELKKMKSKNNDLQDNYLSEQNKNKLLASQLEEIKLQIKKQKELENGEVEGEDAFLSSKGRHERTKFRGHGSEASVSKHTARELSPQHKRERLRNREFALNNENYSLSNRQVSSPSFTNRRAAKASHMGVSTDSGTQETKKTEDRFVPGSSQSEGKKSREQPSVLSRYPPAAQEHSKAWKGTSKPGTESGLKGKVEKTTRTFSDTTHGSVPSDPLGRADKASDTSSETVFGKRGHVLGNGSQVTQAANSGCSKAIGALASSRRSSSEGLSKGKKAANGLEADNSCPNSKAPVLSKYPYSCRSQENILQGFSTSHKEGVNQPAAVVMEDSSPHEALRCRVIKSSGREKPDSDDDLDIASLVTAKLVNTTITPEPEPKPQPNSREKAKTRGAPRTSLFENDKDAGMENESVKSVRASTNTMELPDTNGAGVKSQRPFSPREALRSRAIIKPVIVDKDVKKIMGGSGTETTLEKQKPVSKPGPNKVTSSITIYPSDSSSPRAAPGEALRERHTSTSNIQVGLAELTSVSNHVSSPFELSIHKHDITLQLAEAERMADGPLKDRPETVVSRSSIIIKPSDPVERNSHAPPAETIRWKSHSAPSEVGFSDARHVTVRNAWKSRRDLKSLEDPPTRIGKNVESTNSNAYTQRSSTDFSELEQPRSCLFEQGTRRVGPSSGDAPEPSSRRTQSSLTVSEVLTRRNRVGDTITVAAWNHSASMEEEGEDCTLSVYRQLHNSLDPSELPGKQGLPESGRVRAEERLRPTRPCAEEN
UniProt Q12788, sequence (Q12788 whole entry): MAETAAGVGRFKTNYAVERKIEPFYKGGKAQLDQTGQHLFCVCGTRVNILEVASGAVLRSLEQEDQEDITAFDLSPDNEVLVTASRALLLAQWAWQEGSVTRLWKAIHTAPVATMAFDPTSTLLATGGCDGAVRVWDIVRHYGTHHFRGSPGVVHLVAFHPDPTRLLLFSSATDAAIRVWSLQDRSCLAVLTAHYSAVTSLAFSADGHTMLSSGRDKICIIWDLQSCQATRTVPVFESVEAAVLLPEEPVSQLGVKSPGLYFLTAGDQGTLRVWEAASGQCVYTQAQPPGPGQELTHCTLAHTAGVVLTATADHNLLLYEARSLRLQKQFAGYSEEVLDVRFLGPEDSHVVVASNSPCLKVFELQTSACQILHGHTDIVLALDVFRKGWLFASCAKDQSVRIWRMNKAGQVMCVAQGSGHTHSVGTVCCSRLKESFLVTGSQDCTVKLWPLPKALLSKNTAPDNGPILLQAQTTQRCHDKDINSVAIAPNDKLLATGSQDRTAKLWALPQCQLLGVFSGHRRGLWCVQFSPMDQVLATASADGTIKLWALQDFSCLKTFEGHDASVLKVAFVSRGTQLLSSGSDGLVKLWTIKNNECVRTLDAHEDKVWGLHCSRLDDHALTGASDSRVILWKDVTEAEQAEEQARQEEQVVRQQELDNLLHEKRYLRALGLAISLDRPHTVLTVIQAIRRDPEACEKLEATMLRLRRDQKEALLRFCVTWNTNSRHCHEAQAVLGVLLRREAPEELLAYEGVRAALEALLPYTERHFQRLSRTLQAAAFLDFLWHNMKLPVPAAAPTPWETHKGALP
UniProt Q16630, sequence (Q16630 whole entry): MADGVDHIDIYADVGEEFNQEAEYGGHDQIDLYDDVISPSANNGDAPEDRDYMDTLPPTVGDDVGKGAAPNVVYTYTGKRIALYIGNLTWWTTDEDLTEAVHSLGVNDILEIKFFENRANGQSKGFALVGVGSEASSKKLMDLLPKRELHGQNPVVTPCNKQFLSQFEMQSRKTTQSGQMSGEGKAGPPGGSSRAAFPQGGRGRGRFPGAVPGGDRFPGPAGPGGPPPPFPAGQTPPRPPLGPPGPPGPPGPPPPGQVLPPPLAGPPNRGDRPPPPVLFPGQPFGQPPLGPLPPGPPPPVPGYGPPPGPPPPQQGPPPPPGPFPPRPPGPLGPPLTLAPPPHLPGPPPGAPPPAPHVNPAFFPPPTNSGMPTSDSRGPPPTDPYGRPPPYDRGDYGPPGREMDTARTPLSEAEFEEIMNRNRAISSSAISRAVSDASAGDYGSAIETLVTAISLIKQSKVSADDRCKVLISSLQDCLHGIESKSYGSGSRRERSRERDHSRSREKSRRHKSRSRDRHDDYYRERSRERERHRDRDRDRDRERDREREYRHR
UniProt Q00653, sequence (Q00653 whole entry): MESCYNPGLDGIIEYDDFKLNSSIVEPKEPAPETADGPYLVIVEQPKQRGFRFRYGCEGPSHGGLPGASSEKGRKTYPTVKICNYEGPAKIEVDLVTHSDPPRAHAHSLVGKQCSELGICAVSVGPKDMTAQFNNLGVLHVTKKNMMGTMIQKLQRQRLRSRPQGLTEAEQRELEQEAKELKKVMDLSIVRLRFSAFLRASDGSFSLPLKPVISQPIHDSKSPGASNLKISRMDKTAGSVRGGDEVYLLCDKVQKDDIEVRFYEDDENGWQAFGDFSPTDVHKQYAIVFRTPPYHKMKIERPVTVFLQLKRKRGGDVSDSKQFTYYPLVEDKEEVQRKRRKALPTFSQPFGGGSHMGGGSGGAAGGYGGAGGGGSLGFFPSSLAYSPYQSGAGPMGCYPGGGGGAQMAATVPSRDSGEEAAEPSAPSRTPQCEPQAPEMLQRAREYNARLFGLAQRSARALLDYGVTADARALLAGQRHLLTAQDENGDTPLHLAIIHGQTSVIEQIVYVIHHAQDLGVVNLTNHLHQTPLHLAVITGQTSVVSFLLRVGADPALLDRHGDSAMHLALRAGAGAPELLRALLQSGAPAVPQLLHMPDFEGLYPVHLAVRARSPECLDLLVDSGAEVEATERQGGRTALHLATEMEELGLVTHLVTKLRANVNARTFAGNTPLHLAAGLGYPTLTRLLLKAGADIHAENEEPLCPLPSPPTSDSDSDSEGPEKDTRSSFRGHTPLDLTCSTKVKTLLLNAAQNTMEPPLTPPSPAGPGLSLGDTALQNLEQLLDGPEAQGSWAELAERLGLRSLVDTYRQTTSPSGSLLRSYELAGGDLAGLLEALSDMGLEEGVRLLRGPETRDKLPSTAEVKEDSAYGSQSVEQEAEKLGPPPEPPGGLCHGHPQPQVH

Target	NP40-soluble protein abundance (concentration: 0.1mM)	NP40-soluble protein abundance (concentration: 0.5mM)	NP40-soluble protein abundance (concentration: 1mM)	NP40-soluble protein abundance (concentration: 2mM)	NP40-soluble protein abundance (concentration: 4mM)	NP40-soluble protein abundance (concentration: 6mM)	NP40-soluble protein abundance (concentration: 8mM)	NP40-soluble protein abundance (concentration: 10mM)
UniProt Q13642-1|Q13642-4|Q13642-5	1.07 ± 0.16	1.09 ± 0.17	0.946 ± 0.13	0.921 ± 0.14	0.932 ± 0.12	0.911 ± 0.12	0.952 ± 0.093	0.915 ± 0.15
UniProt P61981	0.845 ± 0.11	0.811 ± 0.067	1.01 ± 0.14	0.987 ± 0.076	0.942 ± 0.075	0.968 ± 0.12	0.912 ± 0.15	1.05 ± 0.16
UniProt P55072	0.982 ± 0.03	1.05 ± 0.064	0.999 ± 0.073	1.02 ± 0.12	1.03 ± 0.11	1.03 ± 0.14	1 ± 0.1	1 ± 0.11
UniProt Q5SRE5|Q5SRE5-2	1.17 ± 0.11	1.13 ± 0.051	1.03 ± 0.13	1.01 ± 0.13	1.13 ± 0.024	1.11 ± 0.088	1.03 ± 0.029	1.08 ± 0.046
DHX9 (UniProt Q08211)	1.03 ± 0.088	1.13 ± 0.16	1.06 ± 0.17	1.2 ± 0.26	1.32 ± 0.28	1.49 ± 0.37	1.52 ± 0.3	1.64 ± 0.33
UniProt Q6KCM7|Q6KCM7-2|Q6KCM7-3|Q6KCM7-4|Q6KCM7-5|Q6KCM7-6	1.12 ± 0.041	1.08 ± 0.034	1.06 ± 0.058	1.04 ± 0.016	1.04 ± 0.066	1.019 ± 0.0034	0.982 ± 0.061	0.989 ± 0.098
UniProt Q86V48|Q86V48-2|Q86V48-3	0.953 ± 0.056	0.967 ± 0.042	1.01 ± 0.051	0.99 ± 0.097	1.03 ± 0.088	1.08 ± 0.081	1.17 ± 0.1	1.2 ± 0.11
UniProt Q86V81	0.939 ± 0.019	0.943 ± 0.079	1.12 ± 0.036	1.25 ± 0.097	1.5 ± 0.047	1.73 ± 0.054	1.95 ± 0.1	2.52 ± 0.13
UniProt Q8N3X1|Q8N3X1-2	1.05 ± 0.043	1.01 ± 0.076	1.09 ± 0.022	1.27 ± 0.017	1.39 ± 0.024	1.64 ± 0.031	1.77 ± 0.15	2.04 ± 0.24
UniProt Q7L5D6|Q7L5D6-2	1.03 ± 0.056	0.98 ± 0.091	0.94 ± 0.047	0.975 ± 0.11	0.963 ± 0.12	0.986 ± 0.1	0.868 ± 0.053	0.887 ± 0.12
UniProt Q86Y37|Q86Y37-4	0.963 ± 0.063	0.923 ± 0.074	0.9527 ± 0.0029	0.9274 ± 0.0067	0.907 ± 0.091	0.905 ± 0.048	0.87 ± 0.057	0.889 ± 0.054
UniProt Q8IXB1|Q8IXB1-2	1.17 ± 0.21	1.06 ± 0.11	1.08 ± 0.1	1.17 ± 0.15	1.1 ± 0.11	1.11 ± 0.16	1.1 ± 0.11	1.06 ± 0.084
LARP1 (UniProt Q6PKG0)	1.02 ± 0.039	1.11 ± 0.06	1.32 ± 0.1	1.46 ± 0.11	1.66 ± 0.16	1.78 ± 0.17	1.88 ± 0.22	1.99 ± 0.22
UniProt P63151|E5RJV1	0.983 ± 0.037	1.02 ± 0.071	0.934 ± 0.068	0.931 ± 0.083	0.955 ± 0.079	0.887 ± 0.071	0.92 ± 0.016	0.8766 ± 0.0055
FAM160B1 (UniProt Q5W0V3)	1.03 ± 0.037	1.03 ± 0.027	0.964 ± 0.029	0.959 ± 0.02	0.9389 ± 0.0083	0.922 ± 0.0022	0.91 ± 0.033	0.894 ± 0.051
UniProt Q13428|Q13428-3|Q13428-4|Q13428-7	0.975 ± 0.096	1.01 ± 0.085	1.09 ± 0.12	1.09 ± 0.15	1.11 ± 0.16	1.13 ± 0.14	1.17 ± 0.17	1.23 ± 0.23
UniProt Q8NCW5	0.907 ± 0.084	0.869 ± 0.041	0.991 ± 0.083	0.986 ± 0.055	0.967 ± 0.085	0.932 ± 0.08	0.895 ± 0.11	0.969 ± 0.1
LEMD2 (UniProt Q8NC56)	1.09 ± 0.04	1.22 ± 0.11	1.32 ± 0.076	1.34 ± 0.15	1.34 ± 0.088	1.42 ± 0.11	1.48 ± 0.14	1.49 ± 0.21
UniProt Q8IZ81|D6RBS5	1.12 ± 0.15	1.15 ± 0.2	0.932 ± 0.066	0.934 ± 0.069	0.944 ± 0.063	0.877 ± 0.048	0.958 ± 0.13	0.802 ± 0.051
TBL3 (UniProt Q12788)	1.18 ± 0.1	1.16 ± 0.14	1.11 ± 0.058	1.36 ± 0.15	1.59 ± 0.19	1.65 ± 0.17	1.72 ± 0.21	1.7 ± 0.26
UniProt P60228	1.09 ± 0.046	1.08 ± 0.061	1.05 ± 0.098	1.14 ± 0.17	1.32 ± 0.27	1.44 ± 0.33	1.58 ± 0.3	1.75 ± 0.38
TRAPPC6B (UniProt Q86SZ2)	1.06 ± 0.015	0.988 ± 0.077	0.954 ± 0.058	0.997 ± 0.092	0.999 ± 0.049	0.963 ± 0.088	0.885 ± 0.017	0.958 ± 0.065
UniProt Q00653|Q00653-4	0.995 ± 0.032	0.997 ± 0.021	0.959 ± 0.013	0.955 ± 0.037	0.96 ± 0.048	0.931 ± 0.016	0.966 ± 0.04	0.94 ± 0.045
THOC2 (UniProt Q8NI27)	1.14 ± 0.054	1.33 ± 0.14	1.39 ± 0.15	1.72 ± 0.29	2.05 ± 0.4	2.18 ± 0.51	2.23 ± 0.54	2.16 ± 0.48
THOC5 (UniProt Q13769)	1.18 ± 0.0098	1.35 ± 0.093	1.5 ± 0.18	1.83 ± 0.36	2.21 ± 0.56	2.3 ± 0.66	2.45 ± 0.77	2.37 ± 0.74
UniProt Q16643|Q16643-2|Q16643-3	0.894 ± 0.061	0.888 ± 0.11	0.903 ± 0.11	0.905 ± 0.11	1.08 ± 0.1	1.24 ± 0.11	1.52 ± 0.15	1.81 ± 0.12
UniProt Q16630|Q16630-2	1.16 ± 0.012	1.64 ± 0.098	1.95 ± 0.22	2.23 ± 0.3	2.49 ± 0.41	2.58 ± 0.45	2.71 ± 0.58	2.75 ± 0.56
UniProt Q6WKZ4|Q6WKZ4-3	1.02 ± 0.049	0.951 ± 0.044	0.946 ± 0.05	0.921 ± 0.056	0.933 ± 0.058	0.901 ± 0.022	0.943 ± 0.057	0.89 ± 0.038
MLKL (UniProt Q8NB16)	0.98 ± 0.044	0.962 ± 0.052	0.896 ± 0.062	0.908 ± 0.035	0.873 ± 0.047	0.874 ± 0.032	0.868 ± 0.045	0.837 ± 0.024
UniProt P63092-2|P63092-3|P63092|P63092-4	0.973 ± 0.013	0.9607 ± 0.0034	0.922 ± 0.025	0.91 ± 0.024	0.882 ± 0.043	0.882 ± 0.038	0.873 ± 0.026	0.847 ± 0.031
